# From publication PMC7862700, “An all-to-all approach to the identification of sequence-specific readers for epigenetic DNA modifications on cytosine”
# Experiments:
# Test in all cases: DAPPL (digital affinity profiling via proximity ligation, sequencing); 10 mM Tris-HCl pH 7.5, 50 mM NaCl, 1 mM DTT, 4% glycerol, room temperature, 30 min; GST-TFs on glutathione beads, 16-mer random dsDNA library, 0.1% formaldehyde crosslink after washing; high values mean tight binding
# FLI1 = target: T1, FLI1 (Homo sapiens, UniProt Q01543 1-452); details: protein: recombinant; tags: N-terminal GST; dsDNA, one strand shown
# T1 sequence: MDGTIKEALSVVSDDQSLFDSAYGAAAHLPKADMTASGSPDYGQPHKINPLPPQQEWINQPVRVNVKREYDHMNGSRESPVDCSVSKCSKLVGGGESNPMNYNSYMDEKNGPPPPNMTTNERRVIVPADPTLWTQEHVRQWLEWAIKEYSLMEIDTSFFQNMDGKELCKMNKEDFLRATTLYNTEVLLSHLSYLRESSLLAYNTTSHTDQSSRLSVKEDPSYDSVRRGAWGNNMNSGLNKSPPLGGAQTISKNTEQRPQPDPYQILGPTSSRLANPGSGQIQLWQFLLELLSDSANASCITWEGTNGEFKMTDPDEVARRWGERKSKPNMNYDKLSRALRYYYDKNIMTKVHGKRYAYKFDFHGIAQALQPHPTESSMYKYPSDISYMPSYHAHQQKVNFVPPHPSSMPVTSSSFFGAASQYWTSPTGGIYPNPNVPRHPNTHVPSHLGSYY
# How it was run: (§1)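 After expression in yeast as GST fusions, human transcription factors were bound to glutathione beads, DNA-barcoded and mixed with a tag-only sample. The pools were incubated with 200 nmole of a 16-mer random double-stranded DNA library in Tris/NaCl/DTT/glycerol buffer (30 min, room temperature), washed and crosslinked with 0.1% formaldehyde. Proximity ligation with BsaI/T4 ligase ran for 1 h at 37 °C, before PCR amplification and sequencing on an Illumina NextSeq500. Binding signal is a hexamer's read frequency for a factor divided by its frequency for the tag-only sample.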
# ELK1 = target: T2, ELK1 (Homo sapiens, UniProt P19419 1-428); details: protein: recombinant; tags: N-terminal GST; dsDNA, one strand shown
# T2 sequence: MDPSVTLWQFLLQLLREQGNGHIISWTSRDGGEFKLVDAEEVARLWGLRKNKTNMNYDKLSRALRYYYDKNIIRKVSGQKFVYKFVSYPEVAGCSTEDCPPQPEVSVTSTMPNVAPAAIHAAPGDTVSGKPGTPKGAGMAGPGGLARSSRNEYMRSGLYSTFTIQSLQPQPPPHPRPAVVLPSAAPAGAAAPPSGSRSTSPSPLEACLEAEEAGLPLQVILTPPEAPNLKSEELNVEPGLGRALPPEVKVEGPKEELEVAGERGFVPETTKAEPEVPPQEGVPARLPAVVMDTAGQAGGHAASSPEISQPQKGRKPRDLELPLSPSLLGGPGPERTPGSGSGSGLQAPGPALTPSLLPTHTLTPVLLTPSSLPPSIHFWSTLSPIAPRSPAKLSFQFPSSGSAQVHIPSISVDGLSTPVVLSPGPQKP
# How it was run: as §1
# GABPA = target: T3, GABPA (Homo sapiens, UniProt Q06546 1-454); details: protein: recombinant; tags: N-terminal GST; dsDNA, one strand shown
# T3 sequence: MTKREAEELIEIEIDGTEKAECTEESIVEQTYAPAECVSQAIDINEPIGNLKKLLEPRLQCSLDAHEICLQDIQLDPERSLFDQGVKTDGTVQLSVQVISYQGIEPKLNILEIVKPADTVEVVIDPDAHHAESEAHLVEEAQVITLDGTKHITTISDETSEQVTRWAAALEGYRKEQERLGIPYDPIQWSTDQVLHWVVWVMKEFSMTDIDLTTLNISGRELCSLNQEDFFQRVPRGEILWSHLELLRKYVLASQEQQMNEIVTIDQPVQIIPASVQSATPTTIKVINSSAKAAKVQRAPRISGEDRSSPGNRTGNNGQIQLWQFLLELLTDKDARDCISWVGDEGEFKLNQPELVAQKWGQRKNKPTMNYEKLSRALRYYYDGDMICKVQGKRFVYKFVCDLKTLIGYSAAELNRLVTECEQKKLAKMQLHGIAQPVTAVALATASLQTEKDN
# How it was run: as §1
# ERG = target: T4, ERG (Homo sapiens, UniProt P11308 1-479); details: protein: recombinant; tags: N-terminal GST; dsDNA, one strand shown
# T4 sequence: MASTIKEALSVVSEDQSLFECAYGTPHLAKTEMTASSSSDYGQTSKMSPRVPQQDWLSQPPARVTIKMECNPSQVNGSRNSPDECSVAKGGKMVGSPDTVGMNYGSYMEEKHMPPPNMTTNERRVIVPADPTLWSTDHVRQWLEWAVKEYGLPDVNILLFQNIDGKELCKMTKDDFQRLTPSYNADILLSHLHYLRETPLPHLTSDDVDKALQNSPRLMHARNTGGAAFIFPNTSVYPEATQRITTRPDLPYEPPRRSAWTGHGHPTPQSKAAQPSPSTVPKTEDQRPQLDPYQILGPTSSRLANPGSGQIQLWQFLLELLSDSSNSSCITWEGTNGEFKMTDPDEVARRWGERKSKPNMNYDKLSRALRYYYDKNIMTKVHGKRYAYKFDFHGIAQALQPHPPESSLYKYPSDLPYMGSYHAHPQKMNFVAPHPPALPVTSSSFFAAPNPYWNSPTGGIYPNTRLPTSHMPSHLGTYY
# How it was run: as §1
# ELF1 = ELF1 (Homo sapiens, UniProt P32519 1-619); details: protein: recombinant; tags: N-terminal GST; dsDNA, one strand shown
# Chain of ELF1 (P32519 whole entry): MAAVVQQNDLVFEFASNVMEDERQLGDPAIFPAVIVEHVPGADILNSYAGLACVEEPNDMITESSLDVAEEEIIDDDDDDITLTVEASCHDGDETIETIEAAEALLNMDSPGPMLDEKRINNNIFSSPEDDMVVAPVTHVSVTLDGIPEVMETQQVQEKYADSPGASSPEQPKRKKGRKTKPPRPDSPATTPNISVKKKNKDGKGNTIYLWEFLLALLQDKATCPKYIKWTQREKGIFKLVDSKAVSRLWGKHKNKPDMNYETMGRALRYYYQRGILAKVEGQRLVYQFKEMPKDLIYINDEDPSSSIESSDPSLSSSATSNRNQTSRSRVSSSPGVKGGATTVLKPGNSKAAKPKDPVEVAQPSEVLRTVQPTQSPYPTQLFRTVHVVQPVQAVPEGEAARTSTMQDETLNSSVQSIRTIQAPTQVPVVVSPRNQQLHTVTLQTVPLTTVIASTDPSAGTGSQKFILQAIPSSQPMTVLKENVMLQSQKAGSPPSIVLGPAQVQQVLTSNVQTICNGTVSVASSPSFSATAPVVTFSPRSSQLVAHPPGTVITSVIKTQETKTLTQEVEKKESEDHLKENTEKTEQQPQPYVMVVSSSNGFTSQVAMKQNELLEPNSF
# How it was run: as §1
# EHF = target: T5, EHF (Homo sapiens, UniProt Q9NZC4 1-300); details: protein: recombinant; tags: N-terminal GST; dsDNA, one strand shown
# T5 sequence: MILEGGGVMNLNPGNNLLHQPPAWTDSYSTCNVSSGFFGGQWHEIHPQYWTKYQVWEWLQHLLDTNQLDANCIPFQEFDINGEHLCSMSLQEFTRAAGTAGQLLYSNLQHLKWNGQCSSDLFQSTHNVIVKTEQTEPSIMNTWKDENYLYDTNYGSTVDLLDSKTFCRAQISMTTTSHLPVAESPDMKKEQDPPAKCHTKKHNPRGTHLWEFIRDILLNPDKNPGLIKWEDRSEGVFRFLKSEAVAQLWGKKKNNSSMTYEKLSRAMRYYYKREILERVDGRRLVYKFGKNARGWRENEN
# How it was run: as §1
# SPI1 = SPI1 (Homo sapiens, UniProt P17947 1-270); details: protein: recombinant; tags: N-terminal GST; dsDNA, one strand shown
# How it was run: as §1
# SPIB = SPIB (Homo sapiens, UniProt Q01892 1-262); details: protein: recombinant; tags: N-terminal GST; dsDNA, one strand shown
# Chain of SPIB (Q01892 whole entry): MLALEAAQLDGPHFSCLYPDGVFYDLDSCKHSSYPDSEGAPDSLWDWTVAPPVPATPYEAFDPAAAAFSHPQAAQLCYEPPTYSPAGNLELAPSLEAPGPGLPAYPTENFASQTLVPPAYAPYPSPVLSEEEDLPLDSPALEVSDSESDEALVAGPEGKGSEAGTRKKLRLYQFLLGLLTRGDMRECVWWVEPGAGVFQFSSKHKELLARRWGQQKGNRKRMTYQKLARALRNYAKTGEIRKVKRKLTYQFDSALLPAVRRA
# How it was run: as §1
# ELK3 = target: T6, ELK3 (Homo sapiens, UniProt P41970 1-407); details: protein: recombinant; tags: N-terminal GST; dsDNA, one strand shown
# T6 sequence: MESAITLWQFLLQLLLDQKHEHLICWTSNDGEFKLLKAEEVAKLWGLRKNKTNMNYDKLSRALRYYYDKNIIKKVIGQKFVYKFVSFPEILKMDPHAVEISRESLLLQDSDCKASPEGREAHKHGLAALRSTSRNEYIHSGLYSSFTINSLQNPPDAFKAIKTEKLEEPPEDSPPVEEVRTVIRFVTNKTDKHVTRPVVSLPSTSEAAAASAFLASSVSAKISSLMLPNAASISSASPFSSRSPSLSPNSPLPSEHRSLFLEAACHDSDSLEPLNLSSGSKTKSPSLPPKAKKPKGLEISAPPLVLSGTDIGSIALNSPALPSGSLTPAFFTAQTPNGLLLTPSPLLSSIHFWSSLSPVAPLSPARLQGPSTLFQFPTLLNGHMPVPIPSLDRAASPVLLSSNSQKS
# How it was run: as §1
# FEV = target: T7, FEV (Homo sapiens, UniProt Q99581 1-238); details: protein: recombinant; tags: N-terminal GST; dsDNA, one strand shown
# T7 sequence: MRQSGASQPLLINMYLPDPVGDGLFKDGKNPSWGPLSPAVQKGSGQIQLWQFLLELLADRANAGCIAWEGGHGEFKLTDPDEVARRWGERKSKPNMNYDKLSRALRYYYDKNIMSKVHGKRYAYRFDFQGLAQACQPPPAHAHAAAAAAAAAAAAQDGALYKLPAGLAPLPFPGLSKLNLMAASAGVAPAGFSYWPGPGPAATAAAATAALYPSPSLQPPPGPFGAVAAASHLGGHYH
# How it was run: as §1
# ETV5 = ETV5 (Homo sapiens, UniProt P41161 1-510); details: protein: recombinant; tags: N-terminal GST; dsDNA, one strand shown
# Chain of ETV5 (P41161 whole entry): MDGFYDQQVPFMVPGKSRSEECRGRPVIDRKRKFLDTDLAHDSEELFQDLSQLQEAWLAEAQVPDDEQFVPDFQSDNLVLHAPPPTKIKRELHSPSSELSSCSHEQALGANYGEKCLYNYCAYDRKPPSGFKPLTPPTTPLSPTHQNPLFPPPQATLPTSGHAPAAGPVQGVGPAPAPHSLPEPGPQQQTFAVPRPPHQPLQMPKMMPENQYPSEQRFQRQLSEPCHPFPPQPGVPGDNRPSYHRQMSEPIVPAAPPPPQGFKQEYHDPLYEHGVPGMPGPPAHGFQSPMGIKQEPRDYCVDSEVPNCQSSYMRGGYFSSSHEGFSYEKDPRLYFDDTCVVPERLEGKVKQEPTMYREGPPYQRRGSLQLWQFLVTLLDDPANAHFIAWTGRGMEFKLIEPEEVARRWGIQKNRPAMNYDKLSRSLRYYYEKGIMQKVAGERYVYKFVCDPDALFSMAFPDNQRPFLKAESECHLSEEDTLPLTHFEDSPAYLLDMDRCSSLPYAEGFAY
# How it was run: as §1
# HSF1 = HSF1 (Homo sapiens, UniProt Q00613 1-529); details: protein: recombinant; tags: N-terminal GST; chain copies: 3; dsDNA, one strand shown
# Chain of HSF1 (Q00613 whole entry): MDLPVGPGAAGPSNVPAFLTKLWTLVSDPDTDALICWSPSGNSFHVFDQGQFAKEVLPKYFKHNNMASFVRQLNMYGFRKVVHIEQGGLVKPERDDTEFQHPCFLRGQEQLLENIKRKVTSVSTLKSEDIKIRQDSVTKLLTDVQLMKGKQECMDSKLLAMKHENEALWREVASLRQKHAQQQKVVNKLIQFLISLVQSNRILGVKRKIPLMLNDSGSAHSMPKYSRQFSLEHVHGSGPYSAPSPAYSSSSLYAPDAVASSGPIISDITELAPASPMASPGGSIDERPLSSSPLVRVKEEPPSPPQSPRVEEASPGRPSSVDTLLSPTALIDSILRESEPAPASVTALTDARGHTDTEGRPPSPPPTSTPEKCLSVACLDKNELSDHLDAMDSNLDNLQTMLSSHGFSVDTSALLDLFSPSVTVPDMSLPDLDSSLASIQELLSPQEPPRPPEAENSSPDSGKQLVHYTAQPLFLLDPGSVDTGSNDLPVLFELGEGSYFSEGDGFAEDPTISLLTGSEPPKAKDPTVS
# How it was run: as §1
# SPIC = target: T8, SPIC (Homo sapiens, UniProt Q8N5J4 1-248); details: protein: recombinant; tags: N-terminal GST; dsDNA, one strand shown
# T8 sequence: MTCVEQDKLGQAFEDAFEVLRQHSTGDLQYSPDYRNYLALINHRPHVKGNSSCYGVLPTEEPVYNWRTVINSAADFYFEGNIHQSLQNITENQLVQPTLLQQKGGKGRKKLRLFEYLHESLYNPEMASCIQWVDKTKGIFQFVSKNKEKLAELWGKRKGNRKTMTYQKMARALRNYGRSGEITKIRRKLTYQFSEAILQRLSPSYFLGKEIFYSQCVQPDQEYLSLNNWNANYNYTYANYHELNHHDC
# How it was run: as §1
# ELF4 = ELF4 (Homo sapiens, UniProt Q99607 1-663); details: protein: recombinant; tags: N-terminal GST; dsDNA, one strand shown
# Chain of ELF4 (Q99607 whole entry): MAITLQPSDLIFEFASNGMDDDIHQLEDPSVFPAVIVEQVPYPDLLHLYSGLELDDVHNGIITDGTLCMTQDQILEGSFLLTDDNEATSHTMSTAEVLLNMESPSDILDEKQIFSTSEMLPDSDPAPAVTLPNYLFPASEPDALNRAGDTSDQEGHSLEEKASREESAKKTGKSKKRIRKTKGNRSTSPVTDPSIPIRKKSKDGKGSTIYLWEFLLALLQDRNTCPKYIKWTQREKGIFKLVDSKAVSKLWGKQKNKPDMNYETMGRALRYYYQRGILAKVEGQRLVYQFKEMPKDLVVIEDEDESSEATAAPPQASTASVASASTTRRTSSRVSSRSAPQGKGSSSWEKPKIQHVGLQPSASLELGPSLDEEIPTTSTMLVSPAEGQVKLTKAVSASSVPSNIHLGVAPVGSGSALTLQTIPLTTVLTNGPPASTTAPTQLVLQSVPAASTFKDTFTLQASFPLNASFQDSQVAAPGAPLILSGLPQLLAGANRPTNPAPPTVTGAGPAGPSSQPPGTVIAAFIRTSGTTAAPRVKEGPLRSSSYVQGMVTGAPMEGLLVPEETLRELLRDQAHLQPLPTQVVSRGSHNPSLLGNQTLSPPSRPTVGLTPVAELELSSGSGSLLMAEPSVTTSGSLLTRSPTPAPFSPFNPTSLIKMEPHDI
# How it was run: as §1
# ELK4 = target: T9, ELK4 (Homo sapiens, UniProt P28324-2 1-405); details: protein: recombinant; tags: N-terminal GST; dsDNA, one strand shown
# T9 sequence: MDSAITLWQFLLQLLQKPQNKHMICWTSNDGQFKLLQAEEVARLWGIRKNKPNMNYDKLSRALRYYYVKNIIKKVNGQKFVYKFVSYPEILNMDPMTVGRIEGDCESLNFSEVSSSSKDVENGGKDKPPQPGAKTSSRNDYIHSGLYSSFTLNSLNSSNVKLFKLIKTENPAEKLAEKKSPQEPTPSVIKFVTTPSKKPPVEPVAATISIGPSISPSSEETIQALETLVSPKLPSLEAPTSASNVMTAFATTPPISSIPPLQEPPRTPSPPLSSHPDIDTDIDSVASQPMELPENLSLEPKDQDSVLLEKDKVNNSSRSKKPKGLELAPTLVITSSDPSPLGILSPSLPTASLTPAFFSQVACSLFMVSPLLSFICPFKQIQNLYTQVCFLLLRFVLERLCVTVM
# How it was run: as §1
# ETV2 = target: T10, ETV2 (Homo sapiens, UniProt O00321 1-342); details: protein: recombinant; tags: N-terminal GST; dsDNA, one strand shown
# T10 sequence: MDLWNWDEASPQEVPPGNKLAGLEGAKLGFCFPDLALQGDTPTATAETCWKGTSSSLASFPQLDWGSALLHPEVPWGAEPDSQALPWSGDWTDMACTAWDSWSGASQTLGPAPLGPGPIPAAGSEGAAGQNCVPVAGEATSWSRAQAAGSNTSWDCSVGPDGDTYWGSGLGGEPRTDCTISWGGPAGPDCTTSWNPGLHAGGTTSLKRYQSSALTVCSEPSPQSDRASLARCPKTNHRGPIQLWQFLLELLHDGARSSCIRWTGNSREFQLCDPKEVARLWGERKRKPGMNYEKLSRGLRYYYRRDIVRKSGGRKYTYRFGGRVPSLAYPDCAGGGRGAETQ
# How it was run: as §1
# ELF3 = target: T11, ELF3 (Homo sapiens, UniProt P78545 1-371); details: protein: recombinant; tags: N-terminal GST; dsDNA, one strand shown
# T11 sequence: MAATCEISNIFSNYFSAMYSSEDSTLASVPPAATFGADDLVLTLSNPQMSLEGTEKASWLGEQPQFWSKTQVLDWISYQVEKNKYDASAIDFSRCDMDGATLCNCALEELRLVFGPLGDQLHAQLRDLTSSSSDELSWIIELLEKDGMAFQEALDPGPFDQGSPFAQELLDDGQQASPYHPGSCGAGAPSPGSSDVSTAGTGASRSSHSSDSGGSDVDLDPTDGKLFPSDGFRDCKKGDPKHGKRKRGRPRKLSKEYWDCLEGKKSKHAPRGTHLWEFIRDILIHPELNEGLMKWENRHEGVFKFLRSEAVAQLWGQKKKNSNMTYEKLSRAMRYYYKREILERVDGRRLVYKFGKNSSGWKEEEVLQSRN
# How it was run: as §1
# CRX = CRX (Homo sapiens, UniProt O43186 1-299); details: protein: recombinant; tags: N-terminal GST; dsDNA, one strand shown
# Chain of CRX (O43186 whole entry): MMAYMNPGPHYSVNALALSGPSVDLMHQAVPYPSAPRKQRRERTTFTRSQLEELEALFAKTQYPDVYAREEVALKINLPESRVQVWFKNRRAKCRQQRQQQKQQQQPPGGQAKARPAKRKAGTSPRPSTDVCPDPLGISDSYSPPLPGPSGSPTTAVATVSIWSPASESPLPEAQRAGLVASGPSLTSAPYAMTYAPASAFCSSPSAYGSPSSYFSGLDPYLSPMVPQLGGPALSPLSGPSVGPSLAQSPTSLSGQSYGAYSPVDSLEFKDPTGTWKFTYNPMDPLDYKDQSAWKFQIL
# How it was run: as §1
# ETV1 = ETV1 (Homo sapiens, UniProt P50549 1-477); details: protein: recombinant; tags: N-terminal GST; dsDNA, one strand shown
# Chain of ETV1 (P50549 whole entry): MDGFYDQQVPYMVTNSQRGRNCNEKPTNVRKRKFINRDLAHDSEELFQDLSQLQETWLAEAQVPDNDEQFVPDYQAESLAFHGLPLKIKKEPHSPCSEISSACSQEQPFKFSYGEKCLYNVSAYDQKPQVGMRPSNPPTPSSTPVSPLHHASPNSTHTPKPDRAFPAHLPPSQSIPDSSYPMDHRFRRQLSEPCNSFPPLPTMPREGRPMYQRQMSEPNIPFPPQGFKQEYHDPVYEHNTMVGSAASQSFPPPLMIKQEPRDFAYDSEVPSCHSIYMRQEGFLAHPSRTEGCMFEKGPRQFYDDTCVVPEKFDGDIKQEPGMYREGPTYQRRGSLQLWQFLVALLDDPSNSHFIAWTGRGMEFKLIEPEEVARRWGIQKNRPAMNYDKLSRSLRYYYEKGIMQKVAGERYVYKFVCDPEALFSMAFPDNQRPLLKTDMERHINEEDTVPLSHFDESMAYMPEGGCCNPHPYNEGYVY
# How it was run: as §1
sequence,measurement,setting,value
TGTGCT,binding signal,FLI1,"1.13 fold enrichment (6-mer frequency, TF over GST control)"
same,binding signal,ELK1,"1.23 fold enrichment (6-mer frequency, TF over GST control)"
same,binding signal,GABPA,"1.24 fold enrichment (6-mer frequency, TF over GST control)"
same,binding signal,ERG,"1.23 fold enrichment (6-mer frequency, TF over GST control)"
same,binding signal,ELF1,"1.2 fold enrichment (6-mer frequency, TF over GST control)"
same,binding signal,EHF,"1.11 fold enrichment (6-mer frequency, TF over GST control)"
same,binding signal,SPI1,"1.24 fold enrichment (6-mer frequency, TF over GST control)"
same,binding signal,SPIB,"1.14 fold enrichment (6-mer frequency, TF over GST control)"
same,binding signal,ELK3,"1.16 fold enrichment (6-mer frequency, TF over GST control)"
same,binding signal,FEV,"1.25 fold enrichment (6-mer frequency, TF over GST control)"
same,binding signal,ETV5,"1.18 fold enrichment (6-mer frequency, TF over GST control)"
same,binding signal,HSF1,"1.15 fold enrichment (6-mer frequency, TF over GST control)"
same,binding signal,SPIC,"1.35 fold enrichment (6-mer frequency, TF over GST control)"
same,binding signal,ELF4,"1.17 fold enrichment (6-mer frequency, TF over GST control)"
same,binding signal,ELK4,"1.17 fold enrichment (6-mer frequency, TF over GST control)"
same,binding signal,ETV2,"1.21 fold enrichment (6-mer frequency, TF over GST control)"
same,binding signal,ELF3,"1.27 fold enrichment (6-mer frequency, TF over GST control)"
same,binding signal,CRX,"1.1 fold enrichment (6-mer frequency, TF over GST control)"
same,binding signal,ETV1,"1.18 fold enrichment (6-mer frequency, TF over GST control)"
